Results reported in the supplement of paper PMC4709259.
Structures can show the parent of a compound that is named as a salt. ± gives the standard deviation.

Columns and labels:
Jurkat [1] = test: mean cell size (FSC-A) relative to DMSO control (fraction of control); higher = larger cells; settings: 48 h
Procedure, shortened: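 Jurkat cells at 600 cells/µl were incubated for 1 h and then treated for 48h with the Enzo Screen-Well FDA Approved Drug Library v2.0 at 25µM, with DMSO at 0.9% (v/v) final. Compounds that reduced counts below 20% of controls were retested in 10-fold dilutions down to 25nM. Cell count and mean cell size, taken as forward scatter area, were measured by flow cytometry relative to solvent-only controls. Each plate carried 6-12 controls, and values are means of 3 biological replicates.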

Jurkat [2] = test: cell count relative to DMSO control (fraction of control); higher = more cells (less growth inhibition); settings: 48 h

Structure (SMILES)	mean cell size (Jurkat [1])	cell count (Jurkat [2])
NCC1(CC(=O)O)CCCCC1 [Gabapentin] (concentration: 25 µM)	0.943 ± 0.02	0.935 ± 0.036
Oc1ccc2c3c1O[C@H]1[C@@H](O)CC[C@@]4(O)[C@@H](C2)N(CC2CCC2)CC[C@]314 [Nalbuphine·HCl Dihydrate] (concentration: 25 µM)	0.955 ± 0.048	0.995 ± 0.17
CC(C)C[C@H](CN)CC(=O)O [Pregabalin] (concentration: 25 µM)	1.03 ± 0.02	0.592 ± 0.12
Cl[C@H]1[C@H](Cl)[C@@H](Cl)[C@@H](Cl)[C@H](Cl)[C@H]1Cl [Lindane] (concentration: 25 µM)	0.981 ± 0.037	0.667 ± 0.091
O=C1Nc2ccc(Cl)cc2C(c2ccccc2)=NC1O (stereo not given) [Oxazepam] (concentration: 25 µM)	0.938 ± 0.029	0.645 ± 0.05
CN(C)[C@@H]1C(=O)C(C(N)=O)=C(O)[C@@]2(O)C(=O)C3=C(O)c4c(O)cccc4[C@@](C)(O)[C@H]3[C@H](O)[C@@H]12 [Oxytetracycline·HCl] (concentration: 25 µM)	0.894 ± 0.014	0.884 ± 0.1
COc1ccc2c(c1)[C@]13CCCC[C@@H]1[C@H](C2)N(C)CC3 [Dextromethorphan] (concentration: 25 µM)	0.936 ± 0.022	0.841 ± 0.024
CN1[C@@H]2C[C@@H](OC(=O)[C@H](CO)c3ccccc3)C[C@H]1[C@@H]1O[C@@H]12 [Scopolamine·HBr] (concentration: 25 µM)	1 ± 0.061	0.608 ± 0.1
CN1C[C@H](C(=O)N[C@]2(C)O[C@@]3(O)[C@@H]4CCCN4C(=O)[C@H](Cc4ccccc4)N3C2=O)C[C@@H]2c3cccc4[nH]cc(c34)C[C@H]21 [Dihydroergotamine Mesylate] (concentration: 25 µM)	1 ± 0.027	0.297 ± 0.092
O=P1(N(CCCl)CCCl)NCCCO1 (stereo not given) [Cyclophosphamide (Free Base)] (concentration: 25 µM)	1.01 ± 0.051	0.623 ± 0.15
Cc1cccc([C@H](C)c2c[nH]cn2)c1C [Dexmedetomidine·HCl] (concentration: 25 µM)	0.942 ± 0.06	0.375 ± 0.13
Cc1c(N)nc(C(CC(N)=O)NCC(N)C(N)=O)nc1C(=O)NC(C(=O)NC(C)C(O)C(C)C(=O)NC(C(=O)NCCc1nc(-c2nc(C(=O)NCCC[S+](C)C)cs2)cs1)C(C)O)C(O[C@@H]1O[C@@H](CO)[C@@H](O)[C@H](O)[C@@H]1O[C@H]1O[C@H](CO)[C@@H](O)[C@H](OC(N)=O)[C@@H]1O)c1cnc[nH]1 (stereo not given in full) [Bleomycin Sulfate] (concentration: 2.5 µM)	1.33 ± 0.048	0.297 ± 0.043
COc1cc([C@@H]2c3cc4c(cc3[C@H](O)[C@H]3COC(=O)[C@H]23)OCO4)cc(OC)c1OC [Podofilox] (concentration: 25 nM)	0.863 ± 0.026	0.0355 ± 0.018
Cc1nnc2n1-c1ccc(Cl)cc1C(c1ccccc1Cl)=NC2 [Triazolam] (concentration: 25 µM)	0.935 ± 0.05	0.992 ± 0.11
CCOC(=O)c1cncn1[C@H](C)c1ccccc1 [Etomidate] (concentration: 25 µM)	1.04 ± 0.049	0.854 ± 0.055
O=C1CN=C(c2ccccc2Cl)c2cc([N+](=O)[O-])ccc2N1 [Clonazepam] (concentration: 25 µM)	1.02 ± 0.06	0.659 ± 0.12
C=C1C[C@@H]2[C@H](CC[C@]3(C)C(=O)CC[C@@H]23)[C@@]2(C)C=CC(=O)C=C12 [Exemestane] (concentration: 25 µM)	0.914 ± 0.029	0.422 ± 0.12
CN(C)C(=O)Oc1ccc[n+](C)c1 [Pyridostigmine Bromide] (concentration: 25 µM)	0.986 ± 0.027	0.651 ± 0.11
Cn1c(CCCC(=O)O)nc2cc(N(CCCl)CCCl)ccc21 [Bendamustine·HCl] (concentration: 25 µM)	1.26 ± 0.022	0.2666 ± 0.00052
CC(C)C[C@H]1C(=O)N2CCC[C@H]2[C@]2(O)O[C@](NC(=O)[C@@H]3C=C4c5cccc6[nH]c(Br)c(c56)C[C@H]4N(C)C3)(C(C)C)C(=O)N12 [Bromocriptine Mesylate] (concentration: 25 µM)	0.939 ± 0.031	0.288 ± 0.21
C[N+]1(C)[C@@H]2CC(OC(=O)[C@H](CO)c3ccccc3)C[C@H]1[C@@H]1O[C@@H]12 (stereo partly drawn) [Methscopolamine Bromide ((-)-Scopolamine Methyl Bromide)] (concentration: 25 µM)	1.05 ± 0.046	0.683 ± 0.089
CC(=O)O[C@H]1C[C@@H]2CC[C@@H]3[C@H](CC[C@@]4(C)[C@H]3C[C@H]([N+]3(C)CCCCC3)[C@@H]4OC(C)=O)[C@@]2(C)C[C@@H]1[N+]1(C)CCCCC1 [Pancuronium·2Br] (concentration: 25 µM)	0.963 ± 0.015	1.12 ± 0.09
CCOC(=O)CC(SP(=S)(OC)OC)C(=O)OCC (stereo not given) [Malathion] (concentration: 25 µM)	0.916 ± 0.041	1.06 ± 0.074
CN(C)[C@@H]1C(=O)C(C(N)=O)=C(O)[C@@]2(O)C(=O)C3=C(O)c4c(O)cccc4[C@@](C)(O)[C@H]3C[C@@H]12 [Tetracycline] (concentration: 25 µM)	0.998 ± 0.064	0.556 ± 0.046
CCCCCCC(=O)O[C@H]1CC[C@H]2[C@@H]3CCC4=CC(=O)CC[C@]4(C)[C@H]3CC[C@]12C [Testosterone Enanthate] (concentration: 25 µM)	0.954 ± 0.047	0.703 ± 0.12

Structure (SMILES)	mean cell size (Jurkat [1])	cell count (Jurkat [2])
C[C@]12CC[C@@H]3c4ccc(OC(=O)N(CCCl)CCCl)cc4CC[C@H]3[C@@H]1CC[C@@H]2OP(=O)(O)O [Estramustine Phosphate·Na] (concentration: 25 µM)	0.958 ± 0.045	0.781 ± 0.051
NC(=O)C[S+]([O-])C(c1ccccc1)c1ccccc1 (stereo not given) [Modafinil (Schedule Iv)] (concentration: 25 µM)	0.968 ± 0.014	0.807 ± 0.05
CN1CCN(C(=O)O[C@H]2c3nccnc3C(=O)N2c2ccc(Cl)cn2)CC1 [Eszopiclone] (concentration: 25 µM)	1.01 ± 0.025	0.796 ± 0.072
O=C1Nc2ccc(Cl)cc2C(c2ccccc2Cl)=NC1O (stereo not given) [Lorazepam] (concentration: 25 µM)	0.927 ± 0.03	0.912 ± 0.056
O=C1CC[C@@]2(O)[C@H]3Cc4ccc(O)c5c4[C@@]2(CCN3CC2CC2)[C@H]1O5 [Naltrexone·HCl] (concentration: 2.5 µM)	0.985 ± 0.049	0.399 ± 0.091
NCCCNCCSP(=O)(O)O [Amifostine] (concentration: 25 µM)	0.95 ± 0.036	0.8 ± 0.12
CN1C(=O)CC(=O)N(c2ccccc2)c2cc(Cl)ccc21 [Clobazam] (concentration: 25 µM)	0.984 ± 0.032	0.64 ± 0.12
COC[C@@H](NC(C)=O)C(=O)NCc1ccccc1 [Lacosamide] (concentration: 25 µM)	0.927 ± 0.067	0.639 ± 0.031
CC1(C)C(C=C(Cl)Cl)C1C(=O)OCc1cccc(Oc2ccccc2)c1 (stereo not given) [Permethrin] (concentration: 25 µM)	1.03 ± 0.068	1.05 ± 0.08
C=CCN1CC[C@]23c4c5ccc(O)c4O[C@H]2C(=O)CC[C@@]3(O)[C@H]1C5 [Naloxone·HCl] (concentration: 25 µM)	0.947 ± 0.018	0.96 ± 0.071
N.N.[Cl][Pt][Cl] [Cisplatin (Cis-Diamineplatinum(Ii) Dichloride )] (concentration: 25 µM)	1.043 ± 0.0024	0.895 ± 0.045
CCCC(C)(COC(N)=O)COC(N)=O [Meprobamate (Schedule Iv)] (concentration: 25 µM)	1.08 ± 0.036	0.941 ± 0.069
CN1C(=O)C(O)N=C(c2ccccc2)c2cc(Cl)ccc21 (stereo not given) [Temazepam] (concentration: 25 µM)	0.805 ± 0.037	0.916 ± 0.032
CCN(C)C(=O)Oc1cccc([C@H](C)N(C)C)c1 [Rivastigmine Tartrate] (concentration: 25 µM)	1.01 ± 0.022	0.843 ± 0.13
CN1C(=O)CN=C(c2ccccc2)c2cc(Cl)ccc21 [Diazepam] (concentration: 25 µM)	0.911 ± 0.048	0.925 ± 0.098
O=P1(NCCCl)OCCCN1CCCl (stereo not given) [Ifosfamide] (concentration: 25 µM)	0.938 ± 0.026	0.372 ± 0.12
Nc1ccncc1 [Dalfampridine (4-Aminopyridine)] (concentration: 25 µM)	0.999 ± 0.044	0.646 ± 0.16
O=C(O)CCCc1ccc(N(CCCl)CCCl)cc1 [Chlorambucil] (concentration: 250 nM)	0.945 ± 0.019	0.352 ± 0.089
O=C(O[C@H]1C[C@H]2CC[C@@H](C1)[N+]21CCCC1)C(O)(c1ccccc1)c1ccccc1 [Trospium Chloride] (concentration: 25 µM)	1.07 ± 0.049	0.982 ± 0.079
COc1cc2c(cc1OC)C1CC(=O)C(CC(C)C)CN1CC2 (stereo not given) [Tetrabenazine] (concentration: 25 µM)	0.921 ± 0.031	0.833 ± 0.093
C[N+]1(C)CCCC(OC(=O)C(O)(c2ccccc2)c2ccccc2)C1 (stereo not given) [Mepenzolate Bromide] (concentration: 25 µM)	0.91 ± 0.039	1.15 ± 0.042
O=[N+]([O-])O[C@H]1CO[C@H]2[C@@H]1OC[C@H]2O[N+](=O)[O-] [Isosorbide Dinitrate] (concentration: 25 µM)	0.945 ± 0.023	1.04 ± 0.081
CN1C[C@H](C(=O)N[C@]2(C)O[C@@]3(O)[C@@H]4CCCN4C(=O)[C@H](Cc4ccccc4)N3C2=O)C=C2c3cccc4[nH]cc(c34)C[C@H]21 [Ergotamine Tartrate] (concentration: 25 µM)	1.07 ± 0.054	0.745 ± 0.057
CC(C)c1cccc(C(C)C)c1O [Propofol] (concentration: 25 µM)	0.972 ± 0.025	1.11 ± 0.027
C#CCN(C)[C@H](C)Cc1ccccc1 [Selegiline·HCl] (concentration: 25 µM)	0.9392 ± 0.0074	0.711 ± 0.098
